5 molecules from PubChem BioAssay (NCATS) can be followed below.

Assay [1] is described as follows: MultiTox-Fluor Cytotoxicity Assay - LYMP1-002 - Dead Cells (AID 960). Also: nearly all actives have a fitted effect of over 60% in size. The method in brief:
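Dead-cell fluorescence (Ex/Em 485/520) after 16 h compound exposure at 37 C of LYMP1-002 lymphoblastoid cells in complete medium; AC50 by Hill equation, with data scaled between DMSO and 15 uM tetraoctylammonium bromide.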

Assay [2] in a line: MultiTox-Fluor Cytotoxicity Assay - LYMP1-003 - Dead Cells (AID 961). Also: potency is read from the fitted curve at half-maximal effect; nearly all actives have a fitted effect of over 70% in size. Put shortly:
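LYMP1-003 human lymphoblastoid cells (2500/well) exposed to compound 16 h at 37 C in complete medium; dead-cell protease read with bis-AAF-R110 fluorescence (Ex/Em 485/520) after 60 min at room temperature. Normalized to DMSO and 15 uM tetraoctylammonium bromide; AC50 from Hill fit.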

Assay [3] can be described thus: Cell Viability - LYMP1-003 - Assay at 40 hr (AID 964). Also: potency is read from the fitted curve at half-maximal effect; nearly all actives have a fitted effect of over 60% in size. Put shortly: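 Viability is taken as cellular ATP, read by CellTiter-Glo luminescence after 40 h of compound exposure at 37 C. Cells: human lymphoblastoid line LYMP1-003 at 2500/well; AC50 values derived by Hill-equation fitting of concentration-response data.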
Assay [4] in a line: Cell Viability - LYMP2-009 (AID 968). Also: potency is read from the fitted curve at half-maximal effect; nearly all actives have a fitted effect of over 55% in size.
Assay [5] is described as follows: Cell Viability - LYMP2-019 (AID 973). Also: potency is read from the fitted curve at half-maximal effect; nearly all actives have a fitted effect of over 55% in size. Put shortly:
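AC50 values come from Hill-equation fits of luminescent intracellular ATP (CellTiter-Glo, 30 min, room temperature) following 24 h compound exposure at 37 C. Cells: LYMP2-019 lymphoblastoid line, 2500 per well, in complete culture medium.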

Assay [6] is described as follows: Cell Viability - LYMP2-021 (AID 974). Also: potency is read from the fitted curve at half-maximal effect; nearly all actives have a fitted effect of over 55% in size. The method in brief:
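AC50 values come from Hill-equation fits to CellTiter-Glo luminescence (ATP content), read after 24 hour compound exposure at 37 C of 2500 LYMP2-021 lymphoblastoid cells/well; tetraoctylammonium bromide as positive control.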

Records with an inconclusive call do not appear. Activity calls are given as the source filed them. Calls follow the shape of the dose curve; as a rule, active = well fitted curve in the direction sought with a large enough effect; inconclusive = small, poorly fitted or top-dose-only effect, or another doubt; inactive = no such curve, though single readings can be large; an effect the other way counts as inactive or inconclusive.

For the molecule `CC1(C)[C@@H]2CC[C@@]1(C)C(=O)C2`, the Potency entry in assay [1] is “inactive”. Turning to `CCCCCCCCCCCCCCCC[n+]1ccccc1`, the Potency in assay [2] was 20 µM (active). `CN(C)c1ccc(C(=C2C=CC(=[N+](C)C)C=C2)c2ccc(N(C)C)cc2)cc1`: the Potency in assay [2] was 10 µM (active).

For the molecule `Oc1ccc(Cl)cc1Sc1cc(Cl)ccc1O`, the Potency in assay [3] is 31.6 µM (active); in assay [4], 39.8 µM (active); in assay [5], 39.8 µM (active); in assay [6], 39.8 µM (active). Take `Oc1ccc(Cl)cc1Cc1cc(Cl)ccc1O`: the Potency in assay [3] is 25.1 µM (active).
